# In the library only some 1% were active in any assay of this set; here they are far more common.
# TSHR antag: Antagonists of the Thyroid Stimulating Hormone Receptor: HTS campaign; Thyrotropin receptor (Homo sapiens), P16473; TSHR-expressing cells, TSH-stimulated cAMP HTRF, 2 h; hits give low values; actives 0.2% (n = 330,000); activity change, negative = inhibition, % at 11.5 µM; AID 504810, 2011;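 active = activity change below a set negative limit, meaning inhibition stronger than a set level, cut at about -70% in these data; inconclusive = activity change between two set negative limits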
#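 Cell-based HTRF cAMP assay; TSHR cells + compound, TSH EC80 (4nM final), 2 h, 37 deg C. Lysis with anti-cAMP cryptate and cAMP-d2, 30 min RT, read 665/620 nm.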
# RXFP1 agonist: qHTS Assay for Agonists of the Relaxin Receptor RXFP1; actives 0.3% (n = 370,000); Potency, µM (highest dose often 57.5 µM), hits mostly activators; HEK293T-RXFP1 cAMP TR-FRET, 30 min; response scale: percent of porcine relaxin response, buffer zero; active = well fitted activation curve with a large enough effect; inconclusive = small, poorly fitted or top-dose-only effect; also: nearly all actives have a fitted effect of over 60% in size
# Target sequence (Q9HBX9 whole entry, looked up): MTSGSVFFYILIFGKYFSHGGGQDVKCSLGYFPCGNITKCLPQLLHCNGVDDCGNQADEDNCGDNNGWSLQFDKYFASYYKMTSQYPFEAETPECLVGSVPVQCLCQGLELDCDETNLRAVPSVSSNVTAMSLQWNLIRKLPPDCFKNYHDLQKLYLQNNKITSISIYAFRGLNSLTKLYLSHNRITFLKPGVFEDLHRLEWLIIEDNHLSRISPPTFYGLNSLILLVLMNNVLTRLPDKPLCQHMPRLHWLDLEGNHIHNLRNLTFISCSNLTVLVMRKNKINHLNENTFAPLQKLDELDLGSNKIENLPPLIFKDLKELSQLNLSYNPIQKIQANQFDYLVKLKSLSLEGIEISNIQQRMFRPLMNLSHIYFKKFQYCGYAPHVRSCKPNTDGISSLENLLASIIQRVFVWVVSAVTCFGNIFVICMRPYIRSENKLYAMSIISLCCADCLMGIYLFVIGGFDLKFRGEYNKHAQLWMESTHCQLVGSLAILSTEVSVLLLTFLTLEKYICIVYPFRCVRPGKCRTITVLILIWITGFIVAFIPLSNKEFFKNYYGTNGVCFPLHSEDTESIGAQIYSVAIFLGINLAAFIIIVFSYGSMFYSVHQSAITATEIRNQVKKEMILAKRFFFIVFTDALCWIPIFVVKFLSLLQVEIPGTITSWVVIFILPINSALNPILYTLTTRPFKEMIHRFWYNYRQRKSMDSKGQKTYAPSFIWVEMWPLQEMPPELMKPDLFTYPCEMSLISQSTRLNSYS
#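 HEK293 cells stably expressing RXFP1, treated 30 min at 37C with compounds plus PDE4 inhibitor Ro 20174; cAMP measured by HTRF TR-FRET. Normalized to buffer and 29 nM porcine relaxin; EC50 by Hill fit.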
# RXFP1 antagonist: qHTS Assay for Antagonists of the Relaxin Receptor RXFP1; HEK293-RXFP1, relaxin-stimulated cAMP HTRF, 30 min; hits give low values; activity change, negative = inhibition, % at 57.5 µM; actives 0.59% (n = 350,000);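 active = activity change of -60% or lower, but not beyond a set lower limit; inconclusive = change between -60% and -40%, or beyond the set limit; inactive = change above -40%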
# gsp antag: qHTS for Antagonists of gsp, the Etiologic Mutation Responsible for Fibrous Dysplasia/McCune-Albright Syndrome: qHTS; gsp-mutant cells, cAMP HTRF, 30 min; Potency, µM (titrated, usually from 76.9 µM), usual class: inhibitors; actives 0.4% (n = 340,000); calls by dose curve; cell line not stated here;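 also: intracellular cAMP measured with PDE inhibitor Ro 20-1724 present during compound exposure; nearly all actives have a fitted effect of over 65% in size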
#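 HTRF cAMP read-out (cAMP-d2 plus anti-cAMP antibody-K in lysis buffer, 30 min RT). Before lysis, cells are exposed to compounds with […] for 30 min at 37C in DPBS containing Ca/Mg, BSA and Tween 20.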
# gsp ag: qHTS for Agonist of gsp, the Etiologic Mutation Responsible for Fibrous Dysplasia/McCune-Albright Syndrome: qHTS; Potency, µM (highest dose often 76.9 µM), most hits filed as activators; actives 0.13% (n = 340,000); gsp mutant cells, cAMP HTRF, 30 min; active = well fitted activation curve with a large enough effect; inconclusive = small, poorly fitted or top-dose-only effect, or another doubt; inactive = no such curve, though single readings can be large or run the other way; cell line not stated here;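 also: phosphodiesterase inhibitor Ro 20-1724 added with compounds to block cAMP breakdown; nearly all actives have a fitted effect of over 60% in size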
#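 Cells in DMEM/10% FBS with G418 were pretreated with compounds in DMSO plus […] (300 uM stock) for 30 min at 37C. cAMP was measured by HTRF (cAMP-d2 plus anti-cAMP antibody-K) after 30 min at room temperature.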
# A number is an active result; - = inactive; ? = inconclusive; . = no result shown; [ ] = remark or other dose.
SMILES,TSHR antag,RXFP1 agonist,RXFP1 antagonist,gsp antag,gsp ag
CC(=O)Nc1cccc(NC(=O)CSc2nnc3ccc(-c4ccccn4)nn23)c1,-,-,-,-,-
COc1ccc(NC(=O)Cc2c[nH]c3ccccc23)cc1S(=O)(=O)N1CCCCC1,-75,-,-,-,-
Cc1cc(NC(=O)COC(=O)CCNS(=O)(=O)c2c(Cl)cccc2Cl)no1,-,-,-69.5,-,-[15.4 µM]
CCc1cc2c(=O)nc3n(c2s1)Cc1ccccc1/C3=C(/O)c1cccc([N+](=O)[O-])c1,-,?,-,-,3.16µM
CC(=O)c1cccc(OCC(O)CNCCc2ccc(Cl)cc2)c1 (stereo not given),-,-,-,-,?
Cc1onc(-c2ccccc2)c1-c1csc(N/N=C/c2ccccc2Cl)n1,-,-,?,-,-
O=c1c2[nH]c3ccc(Cl)cc3c2ncn1CCN1CCCCC1,-,-,-,-,-
O=C(NN=C1C2CC3CC(C2)CC1C3)c1ccncc1,-,-,-,-,?
CCOC(=O)NC(=O)/C(C#N)=N/Nc1ccc(F)cc1,-,-,-,25.1µM,-
COc1ccc(N(C)C(=O)NCc2noc3ccc(C)cc23)c(OC)c1,.,-,-,.,.
c1ccc(CC(Cc2ccccc2)c2ccccn2)cc1,.,.,-,-,-
Cc1ccc(C)c(-n2cc(CNCCCn3cccn3)c(-c3ccccc3)n2)c1,-,-,-,-,-[15.4 µM]
O=C(CCn1c(=O)c2sccc2n(Cc2ccccc2F)c1=O)NCc1ccc2c(c1)OCO2,.,?,-,.,.
COc1ccccc1C(=O)NC1(C(F)(F)F)C(=O)Nc2c1c(=O)[nH]c(=O)n2-c1ccc(F)cc1 (stereo not given),.,-,.,.,.
CC(C)=C1C2CCC1C(C(=O)Nc1sc(C)c(-c3ccc(C(C)C)cc3)c1C(N)=O)C2C(=O)O (stereo not given),-,-,-,32µM,-
CC(=O)c1sc(NC(=O)C2(F)C(F)(F)C(F)(F)C(F)(F)C(F)(F)C2(F)F)nc1C,-75.5,-,-,?,-
CC(C)(C)c1ccc(Oc2nc3ccccn3c(=O)c2/C=C(\C#N)c2nc3ccccc3[nH]2)cc1,.,-,-,.,.
Cc1ccc(S(=O)(=O)N2CCOCC2)cc1NC(=O)CSc1ccc(Cl)cc1,-,-,-,-,-
CCOc1ccc(C2C(C(=O)Nc3ccccc3)=C(C)Nc3nc(-c4ccccc4)nn32)cc1OC (stereo not given),.,-,.,.,.
CCC(=O)OCCNc1cc(Sc2nccn2C)c2nonc2c1[N+](=O)[O-],-96.9,-,-90.1,-,-
Cc1[nH]c(N=Nc2ccccc2)nc1N=Nc1ccccc1,-,-,-94,-,-[15.4 µM]
OCCN(CC(O)COc1ccccc1)CC(O)Cn1ccc2ccccc21 (stereo not given),-,-,-,-,-
O=C(/C=C/c1ccc(Cl)cc1)c1cccnc1,-,-,.,-,-
N=C(N)SCc1cn(-c2ccccc2)nc1-c1ccc(Br)cc1,-,-,-79,.,-[15.4 µM]
COc1cccc(N2CCN(c3cnc4ccccc4n3)CC2)c1,-,-,-,44.7µM,-[15.4 µM]
SMILES,TSHR antag,RXFP1 agonist,RXFP1 antagonist,gsp antag,gsp ag
CS(=O)(=O)N(Cc1ccc(Cl)cc1)c1ccc(C(=O)N2CCN(c3ccccc3)CC2)cc1,-,-,-,-,-
COc1ccc(Cn2nnnc2C(CC(C)C)N2CCN(c3ccccc3)CC2)cc1 (stereo not given),-72.0,-,-,-,?
CCc1ccc(Oc2c(C(F)(F)F)oc3c(CN4CCN(C)CC4)c(O)ccc3c2=O)cc1,.,-,.,.,.
Cc1cccc(NS(=O)(=O)c2cc([N+](=O)[O-])ccc2C)n1,-,-,-62.3,-,-[15.4 µM]
CCOc1ccc2nc(Cl)c(C3CC(c4ccccc4)=NN3C(=O)CCC(=O)O)cc2c1 (stereo not given),.,-,-,.,.
CN=c1scc(-c2ccccc2F)n1/N=C/c1ccc(O)c(O)c1O,-,-,-65,-,-[15.4 µM]
O/C(=C\c1nc2ccccc2nc1/C=C(\O)c1ccccc1)c1ccccc1,-,-,-112,-,-
C[C@H](CO)N1C[C@H](C)[C@@H](CN(C)S(=O)(=O)c2cccc(F)c2)Oc2ncc(Br)cc2C1=O,.,.,-,.,32µM
CC(C)c1ccc(NC(=O)c2cnn(-c3ccccc3)c2NC(=O)c2ccco2)cc1,-,-,-,39.8µM,?
CN(C)c1ccc(CN2CCc3nc(N4CCN(c5ccccn5)CC4)ncc3C2)cc1,.,-,-63,.,.
CC(C)Cn1c(-c2ccccc2F)n[nH]c1=S,-,-,-,-,-
COc1cc(OC)c(NC(=O)c2cc3ccccc3cc2O)cc1Cl,.,.,-,31.6µM,-
CCCCCn1cc2c(c1-c1ccc(Cl)cc1)c(=O)n(C)c(=O)n2C,.,-,-,.,.
O=c1oc2cc(O)ccc2c2ccccc12,-,14.1µM,-,-,8.91µM
Cc1ccc(Cl)cc1NC(=O)CSc1ccc(C(=O)O)cn1,.,-,-,.,.
Cc1cccc(C(=O)N(Cc2ccco2)Cc2ccccc2F)c1,.,-,-72,.,.
CC(Oc1ccc(F)cc1)C(=O)Nc1nc(-c2ccc(F)cc2)ns1 (stereo not given),.,-,?,.,.
Cn1cc(CN(C(=O)Nc2ccccc2)C2CCCCC2)c2ccccc21,.,-,.,.,.
CCOc1c(Cl)cc(CNc2ccc(N3CCCC3)cc2)cc1OC,-,-,-75.5,-,-[15.4 µM]
CN(C)Cc1nc2c(c(=O)[nH]1)C1(CCCCC1)Cc1ccccc1-2,-,-,-62,-,-
COc1ccccc1C1CCN(c2cc(O)ccc2[N+](=O)[O-])CC1,-,-,-,31.6µM,-[15.4 µM]
O=C(CN1CCCCC1)Nc1ccccc1,-,-,-,-,-
CCCC(=O)NC(c1cccs1)c1cc([N+](=O)[O-])c2cccnc2c1O (stereo not given),-,-,-66,-,-[15.4 µM]
Cc1ccc(S(=O)(=O)N(C)CC(=O)Nc2ccc(C)cn2)cc1,-,-,-,-,-
Cc1ccc(CCNC(=O)C2CC(=O)N(CCc3ccc(C)cc3)C2)cc1 (stereo not given),.,-,-,.,.
CCN(CC)S(=O)(=O)c1nnc(NC(=O)c2ccccc2Cl)s1,.,-,-,.,.
CCOc1ccc(C(=O)C(CCC(CN(C)C)C(=O)c2ccc(OCC)cc2)CN(C)C)cc1 (stereo not given),-,-,?,-,?
COc1cccc(NC(=O)C2=C(C)C(=O)OC23CCN(C(C)=O)CC3)c1,.,-,-,.,.

# Bioassay records from PubChem.
